According to PubChem BioAssay:
The source made the active and inactive calls.

Legend:
[1] = test system: Human papillomavirus type 1a protein E7 (residues 44-93); assay: HPV1a E7 fragment binders on microarrays, primary screen, biochemical, small-molecule microarray, residues 44-93, 635 nm fluorescence (AID 1108); conditions: small-molecule microarray binding, fluorescence 635 nm; higher = more signal;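 also: E7 fragment applied at 1 µg/mL in TBST for 1 h at 4 C; score combines spot fluorescence with its signal to noise ratio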
[2] = modulators of HCV replicon luciferase signal, primary screen, HCV replication inhibitor project, Huh7 cells, luciferase reporter (AID 1109); conditions: 48 h, higher = more signal;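 also: huh7 hepatoma cells harbouring a luciferase neomycin HCV replicon reporter; luciferase luminescence as measure of HCV replicon replication; test concentration not given here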
[3] = biological target: Left-right determination factor 2 (Homo sapiens) (UniProt O00292); assay: LEFTY2 binders on small-molecule microarrays, primary screen, biochemical, small-molecule microarray, 635 nm fluorescence scan (AID 1110); conditions: LEFTY2 binding, higher = more signal
[4] = biological target: Calmodulin-1 (Homo sapiens) (UniProt P0DP23); assay: CALM1 binders on microarrays, EGTA buffer, profiling panel, biochemical, small-molecule microarray, Cy5-labelled CALM1 (AID 1111); conditions: Cy5-CALM1 binding fluorescence, higher = more signal;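 also: labelled calmodulin applied in Tris saline Tween buffer holding calcium plus EGTA and DTT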
[5] = biological target: Calmodulin-1 (Homo sapiens) (UniProt P0DP23); assay: calcium-bound CALM1 binders on microarrays, profiling panel, artefact control for SMM control-protein annotation, biochemical, small-molecule microarray, Cy5-labelled CALM1, plus calcium (AID 1112); conditions: Cy5-CALM1 binding fluorescence, higher = more signal;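 also: score merges spot fluorescence with signal to noise from triplicate slides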
[6] = small-molecule microarray binders of probe aWnt5a, primary screen, biochemical, biotinylated probe, 635/667 nm fluorescence (AID 1113); conditions: higher = more signal;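 also: score merges 667 nm fluorescence intensity with signal-to-noise per printed feature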
[7] = small-molecule microarray binders of probe aShh, primary screen, biochemical, biotinylated probe, 635/667 nm fluorescence (AID 1114); conditions: higher = more signal;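 also: probe is biotin-labelled aShh protein from a stem cell growth factor screen; measures binding of labelled protein to compounds printed on the slide; score merges feature fluorescence at 667 nm with signal-to-noise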
[8] = small-molecule microarray binders of probe aNog, primary screen, biochemical, biotinylated probe, 635/667 nm fluorescence (AID 1115); conditions: higher = more signal;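 also: probe is biotinylated aNog protein used at 0.15 µg/mL for 1 h at 4 C; z-score combines 667 nm fluorescence of each spot with its signal to noise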
[9] = biological target: Torsin-1A-interacting protein 1 (Homo sapiens) (UniProt Q5JTV8); assay: LAP1 binders from COS7 cell lysate, primary screen, small-molecule microarray, 635/667 nm fluorescence (AID 1116); conditions: COS7-hLAP1 lysate binding, 635 nm fluorescence, higher = more signal
[10] = biological target: Alpha-bungarotoxin (Bungarus multicinctus) (UniProt P60615); assay: alpha-bungarotoxin binders on microarray, profiling panel, artefact control for SMM control protein annotation, biochemical, small-molecule microarray, Alexa647 label, 635/667 nm fluorescence (AID 1117); conditions: alpha-BTX-A647 binding fluorescence, higher = more signal
[11] = biological target: Albumin (Bos taurus) (UniProt P02769); assay: bovine serum albumin binders on microarray, profiling panel, artefact control for SMM control protein annotation, biochemical, small-molecule microarray, Alexa647 label, 635/667 nm fluorescence (AID 1118); conditions: BSA-A647 binding, fluorescence 635 nm, higher = more signal;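 also: score merges 667 nm emission intensity and signal-to-noise per printed compound spot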
[12] = small-molecule microarray binders of probe aXIP, primary screen, biochemical, NeuroSMM set, 635/667 nm fluorescence (AID 1119); conditions: higher = more signal, called active from +8 up or from −8 down;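 also: probe is the protein aXip251-270 applied at 1 µg/mL to compound-printed slides; binding of probe to printed compounds measured as 667 nm fluorescence plus signal to noise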
[13] = small-molecule binders of probe aNOTCH3, primary screen, biochemical, small-molecule microarray, 635/667 nm fluorescence (AID 1120); conditions: higher = more signal;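 also: probe is a biotin-tagged antibody raised against NOTCH3 rather than NOTCH3 protein; score merges spot fluorescence near 667 nm with spot signal to noise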
[14] = small-molecule binders of probe aNOTCH2, primary screen, biochemical, small-molecule microarray, 635/667 nm fluorescence (AID 1121); conditions: higher = more signal;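 also: score merges feature fluorescence read at 667 nm with its signal to noise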
[15] = biological target: Carbonic anhydrase 2 (Homo sapiens) (UniProt P00918); assay: CAII small-molecule binders, profiling panel, biochemical, small-molecule microarray, Alexa647-labelled CAII (AID 1122); conditions: CAII-A647 binding fluorescence, higher = more signal
[16] = COS7 lysate on small-molecule microarray, probe aHis, 635 nm (AID 1123); conditions: COS7 cell lysate, fluorescence, higher = more signal;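 also: z-score combines 667nm fluorescence intensity with signal-to-noise per printed compound spot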
[17] = compound binding in COS7 lysate, probe aLAP1, primary screen, cell lysate, small-molecule microarray (AID 1124); conditions: probe aLAP1, fluorescence, higher = more signal;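 also: lysate comes from COS7 cells expressing LAP1 and is applied at 0.3 µg/mL; score merges spot fluorescence near 667 nm with signal-to-noise over triplicate slides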
[18] = test system: Sam68 (KHDRBS1); assay: Sam68 small-molecule binders, primary screen, biochemical, small-molecule microarray, 635 nm fluorescence (AID 1125); conditions: small-molecule microarray binding, higher = more signal;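 also: score merges 667 nm channel intensity with signal to noise over triplicate slides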
[19] = test system: Chordin-like protein 2 (CHRDL2); assay: CHRDL2 small-molecule binders, primary screen, biochemical, small-molecule microarray, 635 nm fluorescence (AID 1126); conditions: small-molecule microarray binding, fluorescence 635 nm; higher = more signal;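 also: printed compound slides probed with Chrdl2 protein at 4 µg/mL for 1 h at 4 C; score merges 667 nm emission intensity with signal to noise over three replicate slides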
[20] = biological target: Concanavalin-A (Canavalia ensiformis) (UniProt P02866); assay: ConA small-molecule binders, primary screen, artefact control for SMM control protein annotation, biochemical, small-molecule microarray, Alexa647 label, 635 nm (AID 1127); conditions: ConA-A647 binding fluorescence, higher = more signal;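 also: z combines 667 nm emission intensity with signal-to-noise across three replicate slides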
Sequence of Concanavalin-A (Canavalia ensiformis) (P02866 whole entry, looked up): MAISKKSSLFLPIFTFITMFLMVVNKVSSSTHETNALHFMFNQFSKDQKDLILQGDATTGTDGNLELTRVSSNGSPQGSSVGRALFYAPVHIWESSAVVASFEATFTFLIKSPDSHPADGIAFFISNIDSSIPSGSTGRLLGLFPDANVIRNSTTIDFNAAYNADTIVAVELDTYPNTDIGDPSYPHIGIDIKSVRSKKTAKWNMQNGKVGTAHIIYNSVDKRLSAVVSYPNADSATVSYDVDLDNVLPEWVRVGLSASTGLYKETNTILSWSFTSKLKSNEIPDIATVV

Sequence of Albumin (Bos taurus) (P02769 whole entry, looked up): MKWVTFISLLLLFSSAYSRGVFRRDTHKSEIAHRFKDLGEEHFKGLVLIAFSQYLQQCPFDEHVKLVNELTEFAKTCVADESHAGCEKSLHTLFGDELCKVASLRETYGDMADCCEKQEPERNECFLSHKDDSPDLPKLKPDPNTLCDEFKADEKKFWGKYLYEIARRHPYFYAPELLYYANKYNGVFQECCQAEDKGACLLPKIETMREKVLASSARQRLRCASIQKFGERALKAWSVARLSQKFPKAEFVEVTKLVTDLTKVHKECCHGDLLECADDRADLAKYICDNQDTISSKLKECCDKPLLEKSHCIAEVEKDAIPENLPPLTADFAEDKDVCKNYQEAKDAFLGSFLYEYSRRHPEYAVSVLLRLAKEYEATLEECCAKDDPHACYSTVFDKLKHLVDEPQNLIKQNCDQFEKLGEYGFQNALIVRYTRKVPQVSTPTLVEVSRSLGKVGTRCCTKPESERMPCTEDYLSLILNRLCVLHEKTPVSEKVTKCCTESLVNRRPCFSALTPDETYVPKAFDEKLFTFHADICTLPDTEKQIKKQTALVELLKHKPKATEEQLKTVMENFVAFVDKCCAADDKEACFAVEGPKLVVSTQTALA
Sequence of Torsin-1A-interacting protein 1 (Homo sapiens) (Q5JTV8 whole entry, looked up): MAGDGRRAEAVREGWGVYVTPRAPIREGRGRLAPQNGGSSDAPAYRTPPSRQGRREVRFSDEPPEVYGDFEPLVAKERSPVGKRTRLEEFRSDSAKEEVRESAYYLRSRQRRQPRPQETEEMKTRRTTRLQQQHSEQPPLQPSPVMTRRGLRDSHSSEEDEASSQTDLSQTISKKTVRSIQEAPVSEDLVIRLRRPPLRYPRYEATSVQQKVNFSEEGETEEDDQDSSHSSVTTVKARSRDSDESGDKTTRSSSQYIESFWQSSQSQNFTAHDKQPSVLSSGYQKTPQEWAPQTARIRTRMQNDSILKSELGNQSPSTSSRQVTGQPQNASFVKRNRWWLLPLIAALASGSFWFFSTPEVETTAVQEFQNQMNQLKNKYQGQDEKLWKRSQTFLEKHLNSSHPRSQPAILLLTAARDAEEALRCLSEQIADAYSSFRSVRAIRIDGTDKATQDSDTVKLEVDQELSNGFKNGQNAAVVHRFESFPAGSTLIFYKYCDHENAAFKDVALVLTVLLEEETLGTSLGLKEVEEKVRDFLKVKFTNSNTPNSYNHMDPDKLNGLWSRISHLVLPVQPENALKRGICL
Sequence of Left-right determination factor 2 (Homo sapiens) (O00292 whole entry, looked up): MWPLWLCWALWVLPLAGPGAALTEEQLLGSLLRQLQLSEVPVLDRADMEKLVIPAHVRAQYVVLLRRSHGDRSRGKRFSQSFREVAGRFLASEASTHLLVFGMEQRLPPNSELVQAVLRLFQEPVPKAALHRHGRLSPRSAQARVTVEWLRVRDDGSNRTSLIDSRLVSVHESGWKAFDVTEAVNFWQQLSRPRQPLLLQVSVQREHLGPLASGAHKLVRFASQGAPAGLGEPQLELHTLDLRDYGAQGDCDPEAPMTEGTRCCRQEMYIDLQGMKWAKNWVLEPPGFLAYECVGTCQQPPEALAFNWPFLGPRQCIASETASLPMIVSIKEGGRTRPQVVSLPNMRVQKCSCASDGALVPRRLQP
Sequence of Alpha-bungarotoxin (Bungarus multicinctus) (P60615 whole entry, looked up): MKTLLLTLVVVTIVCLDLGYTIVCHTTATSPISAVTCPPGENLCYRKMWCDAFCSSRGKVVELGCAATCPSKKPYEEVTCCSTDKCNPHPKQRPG

| Compound | composite z-score [1] | z-score [2] | composite z-score [3] | composite z-score [4] | composite z-score [5] | composite z-score [6] | composite z-score [7] | composite z-score [8] | composite z-score [9] | composite z-score [10] | composite z-score [11] | composite Z-score [12] | composite z-score [13] | composite z-score [14] | composite z-score [15] | composite z-score [16] | composite z-score [17] | composite z-score [18] | composite z-score [19] | composite z-score [20] |
| --- | --- | --- | --- | --- | --- | --- | --- | --- | --- | --- | --- | --- | --- | --- | --- | --- | --- | --- | --- | --- |
| CO[C@H]1COC(=O)[C@@H]2CCCN2C(=O)[C@@H](C)COC(=O)CC=C[C@@H]1C | -1.03 | -0.496 | 1.2 | 0.212 | -0.823 | -0.13 | -0.0793 | -0.0209 | 0.626 | -1.16 | -0.414 | -0.275 (inactive) | -0.0647 | -0.0907 | -0.329 | -0.641 | 0.359 | 0.474 | 1.4 | 0.75 |
| CN1C(=O)C2C=CC(C(O)C(c3ccccc3)c3ccccc3)N(NC(=O)OC(C)(C)C)C2C1=O (stereo not given) | 1.32 | -0.527 | -0.0483 | 2.75 | 1.09 | 0.306 | 0.915 | 2.09 | 2.59 | 2.04 | 1.03 | 1.84 (inactive) | 0.687 | 0.498 | 0.793 | 3.42 | 1 | 1.33 | 0.0789 | 1.19 |
| COCCOC(=O)N1C(=O)[C@@]2(c3cc(C#Cc4ccc(OC)cc4)ccc31)[C@H](C(=O)N1CCN(c3ncccn3)CC1)[C@H]1C(=O)O[C@H](c3ccccc3)[C@H](c3ccccc3)N1[C@@H]2c1ccc(OCCO)cc1 | 1.4 | -1.56 | 0.64 | 0.766 | 0.397 | 0.101 | -0.229 | 1.26 | -0.109 | 0.598 | -0.447 | 0.549 (inactive) | 0.311 | 0.0966 | 0.31 | 1.1 | 0.634 | 0.556 | 0.792 | 1.08 |
| CCOC(=O)NN=C1C[C@@H](O)[C@@H](O)[C@@H]2[C@@H]3C(=O)N(C(C)(C)C)C(=O)[C@@H]3CC[C@@H]12 | -0.772 | -0.529 | 0.45 | -0.671 | -1.54 | -0.278 | -0.75 | 0.154 | -0.48 | -0.772 | -0.422 | 0.136 (inactive) | -0.0328 | -0.14 | -1.23 | -0.443 | 0.171 | -0.605 | -0.63 | -0.651 |
| CO[C@@H]1COC(=O)[C@H](C)NC(=O)[C@@H](C)COC(=O)CCC[C@H]1C | 0.379 | -1.33 | 0.753 | -0.485 | -0.704 | -0.101 | -0.138 | -0.169 | 0.268 | -0.0916 | -0.163 | -0.0735 (inactive) | 0.111 | -0.161 | 0.409 | 0.421 | -0.0546 | 0.769 | 0.777 | -0.288 |
| O=C1[C@H]2[C@H]3[C@H](O)[C@H](O)CC(=NO[C@@H]4O[C@H](CO)[C@@H](O)[C@H](O)[C@H]4O)[C@H]3CC[C@H]2C(=O)N1C1CCCCC1 | 1.3 | 0.524 | 0.271 | -0.0656 | -0.0964 | -0.0721 | 0.0062 | 0.604 | 0.129 | 0.0855 | 0.785 | -0.0164 (inactive) | 0.11 | -0.112 | 0.124 | 0.197 | 0.3 | 1.3 | -0.298 | -0.316 |
| CCCCc1nc2c(c3c1C[C@H](C)OC3)CN(CCC(C)C)CC2 | 1.23 | -0.953 | 0.893 | -0.0635 | -0.747 | -0.0704 | -0.164 | 0.372 | 0.089 | 0.595 | 0.627 | -0.214 (inactive) | -0.0343 | -0.16 | 0.221 | 1.68 | 0.44 | 1.31 | 0.388 | 0.934 |
| [N-]=[N+]=NCc1ccccc1C[C@]1(C(=O)NCc2ccccc2)N=C(c2ccc(OCCCO)cc2)O[C@H]1c1ccccc1N=[N+]=[N-] | 0.878 | -2.05 | -0.612 | 1.35 | 0.743 | 0.0068 | 0.162 | -0.716 | 0.855 | 0.947 | 0.841 | 0.187 (inactive) | 0.531 | -0.098 | 0.476 | 1.91 | 0.317 | 1.09 | -0.38 | 0.822 |
| COc1ccccc1CN1C(=O)c2ccccc2[C@@H](C(=O)NCC(F)(F)F)[C@@H]1c1ccc(CO)cc1 | 1.44 | -1.26 | -0.155 | 0.313 | 0.229 | -0.107 | 0.0446 | -0.425 | 0.488 | 0.472 | 0.522 | -0.786 (inactive) | -0.15 | -0.167 | 0.595 | 0.839 | 0.0761 | 1.33 | -0.365 | 0.721 |
| CCOC(=O)[C@H](CC(C)C)NC(=O)CCC1CC(OC(=O)NCCc2ccc(F)cc2)CC2(CCCC(COC(=O)NCc3ccccc3)O2)O1 (stereo not given in full) | 1.37 | -1.76 | 1.16 | 0.0292 | -0.008 | -0.113 | -0.214 | -0.183 | 0.575 | 0.287 | 0.173 | -0.0657 (inactive) | 0.257 | -0.131 | 0.274 | 1.27 | 0.362 | 1.14 | 0.623 | 0.754 |
